Sfp PPTase inh: blocks B. subtilis Sfp PPTase activity | Q9F4F7 | Biochemical Sfp PPTase activity, qHTS | Potency, µM, usual class: inhibitors | 310,000 compounds, 3.5% hits | AID 1490;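 note: the enzyme is Sfp with the accession as filed and its product quenches rhodamine fluorescence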
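After 15 min at room temperature with compound, 15 nM Sfp received 5 uM rhodamine-CoA plus 12.5 uM BHQ-2-ybbR (50 mM Hepes pH 7.6, 10 mM MgCl2). Rate came from the fluorescence difference over 30 min, ex 525/em 598 nm.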
L3MBTL1 inh: inhibitors of human L3MBTL1 | AlphaScreen L3MBTL1–H3K9me1 peptide binding | Potency, µM (doses to about 57.1 µM), hits mostly inhibitors | 230,000 compounds, 0.66% hits; note: nearly all actives have a fitted effect of over 60% in size
Target sequence (Q9Y468 whole entry, looked up): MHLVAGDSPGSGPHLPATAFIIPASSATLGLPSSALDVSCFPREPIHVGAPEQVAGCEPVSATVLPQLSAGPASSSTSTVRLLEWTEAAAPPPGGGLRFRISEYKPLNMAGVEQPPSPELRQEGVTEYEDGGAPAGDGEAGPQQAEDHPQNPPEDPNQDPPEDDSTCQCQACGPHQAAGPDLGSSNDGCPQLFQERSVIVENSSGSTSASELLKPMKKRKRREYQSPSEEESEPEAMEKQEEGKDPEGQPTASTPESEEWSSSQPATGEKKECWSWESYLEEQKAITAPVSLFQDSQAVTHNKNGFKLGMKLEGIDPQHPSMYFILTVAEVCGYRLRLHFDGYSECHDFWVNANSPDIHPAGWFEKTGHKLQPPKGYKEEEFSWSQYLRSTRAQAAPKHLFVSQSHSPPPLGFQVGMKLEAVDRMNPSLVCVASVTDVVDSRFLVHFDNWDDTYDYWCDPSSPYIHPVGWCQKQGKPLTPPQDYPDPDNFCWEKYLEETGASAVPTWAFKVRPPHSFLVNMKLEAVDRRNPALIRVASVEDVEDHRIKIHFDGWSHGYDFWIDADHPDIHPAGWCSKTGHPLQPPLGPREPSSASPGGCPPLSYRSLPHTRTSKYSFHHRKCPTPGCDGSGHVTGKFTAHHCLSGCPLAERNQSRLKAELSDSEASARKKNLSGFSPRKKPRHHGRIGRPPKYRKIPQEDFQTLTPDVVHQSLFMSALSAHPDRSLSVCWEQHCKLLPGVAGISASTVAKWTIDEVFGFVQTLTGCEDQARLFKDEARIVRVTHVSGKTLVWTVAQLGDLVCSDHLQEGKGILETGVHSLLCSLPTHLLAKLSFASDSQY
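First, the protein-peptide complex forms for 30 min at room temperature (L3MBTL1 50 nM, biotinylated H3K9me1 peptide 75 nM). Next, compounds are pin-transferred and incubated 30 min. Finally, AlphaScreen beads are added and read after 30 min.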
JMJD2A Tudor inh: inhibitors of human JMJD2A Tudor domain. O75164. AlphaScreen JMJD2A-Tudor / H3K4me3 peptide binding. Potency, µM (titrated, usually from 114 µM), actives largely listed as inhibitors. 390,000 compounds, 4.4% hits. AID 504339; note: nearly all actives have a fitted effect of over 50% in size
BAZ2B block: inhibitors of human BAZ2B bromodomain. 360,000 compounds, 4.4% hits. Q9UIF8. Potency, µM (series often up to 114 µM), most hits filed as inhibitors. AlphaScreen BAZ2B-H3K14Ac peptide displacement. AID 504333; note: nearly all actives have a fitted effect of over 60% in size
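AlphaScreen displacement: compounds (up to 110uM) incubated 30 min at room temperature with a preformed 50 nM BAZ2B/50 nM biotinylated H3K14Ac peptide complex in PBS pH 7.4 with Tween-20. Donor and acceptor beads at 10 ug/mL final added, 20 min light-protected before reading.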
HP1b binding inh: inhibitors of HP1-beta chromodomain binding to methylated histone tails; P83916; AlphaScreen HP1-beta / biotin-H3K9me3 peptide binding; Potency, µM (doses to about 114 µM), hits mostly inhibitors; 390,000 compounds, 0.56% hits; AID 540317; note: nearly all actives have a fitted effect of over 70% in size
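Compound inhibition of the preformed complex between 50 nM HP1-beta and 50 nM biotinylated H3K9me3 peptide was read by AlphaScreen. Buffer was PBS pH 7.4 with 0.01% Tween-20. Incubations ran 30 min at room temperature, with 10 ug/mL donor/acceptor beads.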
G9a inh: inhibitors of human histone lysine methyltransferase G9a; G9a H3K9 monomethylation, AlphaScreen, 2 h; Potency, µM (series often up to 102 µM), hits mostly inhibitors; 350,000 compounds, 8.8% hits; AID 504332; note: nearly all actives have a fitted effect of over 75% in size
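G9a (20 nM) was preincubated 15 min with compound, then reacted 2 h at room temperature with 500 nM biotin-H3K9 peptide and 20 µM SAM. Monomethyl-H3K9 detected by AlphaScreen using anti-H3K9me1 antibody.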
A number is an active result; ! = a repeat was not active; [ ] = dose if it differs, or a comment. In the library only some 12% were active in any assay of this set; here they are far more common. Calls come from the whole dose curve; as a rule, active = well fitted curve in the direction sought with a large enough effect; inconclusive = small, poorly fitted or top-dose-only effect, or another doubt; inactive = no such curve, though single readings can be large; an effect the other way counts as inactive or inconclusive.

For CCOc1ccc(N2C(=O)CC(NC3CCN(C(=O)c4cccc(Cl)c4)CC3)C2=O)cc1 (stereo not given) the results were Sfp PPTase inh inactive, JMJD2A Tudor inh inactive, BAZ2B block inactive, HP1b binding inh inactive and G9a inh inconclusive.
`COc1ccc(N2CCN(C(=O)c3cc4c(=O)oc5ccc(C)cc5c4s3)CC2)cc1` gave JMJD2A Tudor inh inactive, BAZ2B block inactive, HP1b binding inh inactive and G9a inh inactive.
COc1cc(CN2CCCC(CO)(Cc3cccc(Cl)c3)C2)cc(OC)c1O (stereo not given) was read as Sfp PPTase inh inactive, L3MBTL1 inh inactive, JMJD2A Tudor inh inactive, BAZ2B block inactive, HP1b binding inh inactive and G9a inh 50µM.
Screening COc1cc(/C=N/NC(=O)CCN2CCN(C)CC2)cc2c1OCO2 returned Sfp PPTase inh inactive, JMJD2A Tudor inh 0.79µM, BAZ2B block inactive, HP1b binding inh inconclusive and G9a inh inactive.
For COc1ccc(CNC(=O)CSc2ncc3c(n2)-c2ccc(Cl)cc2N(Cc2ccc(F)cc2)S3(=O)=O)cc1OC the results were JMJD2A Tudor inh inactive, BAZ2B block inactive, HP1b binding inh inactive and G9a inh inactive.
CCOC(=O)N1CCC(NC(=O)c2ccc3c(c2)N(Cc2ccc(F)cc2)C(=O)c2ccccc2S3=O)CC1 (stereo not given) was read as JMJD2A Tudor inh inactive, BAZ2B block inactive, HP1b binding inh inactive and G9a inh inactive.
Screening O=C1c2ccccc2C(=O)N1c1ccc(O)cc1 returned JMJD2A Tudor inh inactive and HP1b binding inh inactive.
`O=C1C(C=NCCCn2ccnc2)=C(O)c2ccccc21` gave JMJD2A Tudor inh inactive and HP1b binding inh inactive.
CCOc1ccc(-n2c(-c3ccc(OC)cc3)c[n+]3c2CCCCC3)cc1 was read as Sfp PPTase inh inactive, L3MBTL1 inh inactive, JMJD2A Tudor inh inactive, BAZ2B block inactive, HP1b binding inh inactive and G9a inh inactive.
`CN1CCN(C(=O)Cn2c(-c3cccs3)cc3ccccc32)CC1` gave JMJD2A Tudor inh inactive, BAZ2B block inactive, HP1b binding inh inactive and G9a inh inactive.
For CCCn1nc([N+](=O)[O-])c(C(C#N)c2nc3ccccc3o2)c(Cl)c1=O (stereo not given) the results were Sfp PPTase inh inactive, L3MBTL1 inh inconclusive, JMJD2A Tudor inh 56.2µM, BAZ2B block 20µM, HP1b binding inh inconclusive and G9a inh 10µM.
Screening Cc1ccc(C2CC(=O)C(C=NCCN3CCN(C(=S)Nc4ccc(F)cc4)CC3)=C(O)C2)cc1 (stereo not given) returned Sfp PPTase inh inactive, JMJD2A Tudor inh inconclusive, BAZ2B block inactive, HP1b binding inh inactive and G9a inh inactive.
Screening O=C(N/N=C/c1ccc2cccnc2c1)c1ccco1 returned Sfp PPTase inh inactive, JMJD2A Tudor inh inactive, BAZ2B block inactive, HP1b binding inh inactive and G9a inh 28µM.
Screening C=CCc1cc(Cl)ccc1OCCOCCN(C)C returned Sfp PPTase inh inactive, L3MBTL1 inh inactive, JMJD2A Tudor inh 3.5µM, BAZ2B block 50µM, HP1b binding inh inconclusive and G9a inh 7.9µM.
Cc1cc(C)nc(Nc2ncc(O)n2-c2ccccc2)n1 was read as Sfp PPTase inh inconclusive, L3MBTL1 inh inactive, JMJD2A Tudor inh 56µM, BAZ2B block inactive, HP1b binding inh inactive and G9a inh inactive.
CC(=O)C(Cl)C(=O)Nc1ccccc1 (stereo not given) was read as Sfp PPTase inh inconclusive, L3MBTL1 inh inactive, JMJD2A Tudor inh inactive, BAZ2B block inactive, HP1b binding inh inactive and G9a inh 44.7µM.
Screening COc1ccc(-c2nnc3ccc(SCC(=O)NCC4CCCO4)nn23)cc1 (stereo not given) returned Sfp PPTase inh inactive, L3MBTL1 inh inactive, JMJD2A Tudor inh inactive, BAZ2B block inactive, HP1b binding inh inactive and G9a inh inactive.
For CC(C)c1ccc(S(=O)(=O)c2cnc(SCC(=O)Nc3ccc4c(c3)OCCO4)[nH]c2=O)cc1 the results were JMJD2A Tudor inh inactive, BAZ2B block inactive, HP1b binding inh inactive and G9a inh inactive.
O=C(CCCN1C(=O)/C(=C/c2cccs2)SC1=S)Nc1ccc(O)c(C(=O)O)c1 was read as Sfp PPTase inh inconclusive, L3MBTL1 inh inactive, BAZ2B block inconclusive and G9a inh 45µM.
`COCCn1c(-c2ccc(Cl)cc2)cnc1SCC(=O)NCc1cccs1` gave Sfp PPTase inh inactive, L3MBTL1 inh inactive, JMJD2A Tudor inh inconclusive, BAZ2B block inconclusive, HP1b binding inh inconclusive and G9a inh 45µM.
For CCOc1ccc(NC2=C(Cl)C(=O)N(Cc3ccccc3)C2=O)cc1 the results were Sfp PPTase inh inactive, L3MBTL1 inh inactive, JMJD2A Tudor inh inconclusive, BAZ2B block inconclusive, HP1b binding inh inconclusive and G9a inh inactive.
`CCCN1CCN(CCCNC(=O)c2cc3c(=O)oc4ccc(C)cc4c3s2)CC1` gave Sfp PPTase inh inactive, JMJD2A Tudor inh inactive, BAZ2B block inactive, HP1b binding inh inactive and G9a inh inactive.
Screening Cn1c(=S)[nH]c2[nH]c(=O)cnc2c1=O returned Sfp PPTase inh inconclusive, L3MBTL1 inh inactive, JMJD2A Tudor inh 89µM, BAZ2B block inactive, HP1b binding inh inactive and G9a inh inconclusive.
For NCCC[C@@H](CC(=O)N[C@@H]1CCNC[C@H]1C(=O)N[C@H](CC(=O)N[C@@H](CCC(=O)O)CC(=O)O)Cc1ccccc1)NC(=O)C[C@H](Cc1c[nH]c2ccccc12)NC(=O)[C@@H]1CNCC[C@H]1N the results were Sfp PPTase inh inactive.
`COc1ccc(/C=N/n2cnn(Cc3ccccc3Cl)c2=S)cc1OC` gave Sfp PPTase inh inconclusive, L3MBTL1 inh inactive, JMJD2A Tudor inh inactive, BAZ2B block inactive, HP1b binding inh inconclusive and G9a inh 39.8µM.
Screening COc1c(OC)c(O)c2c(=O)cc(-c3c(O)cccc3O)oc2c1OC returned Sfp PPTase inh 20µM, L3MBTL1 inh inactive, JMJD2A Tudor inh inactive, BAZ2B block inactive, HP1b binding inh inactive and G9a inh inactive[12.7 µM].
`Oc1c(/C=N/c2ncn[nH]2)ccc2ccccc12` gave Sfp PPTase inh inactive, L3MBTL1 inh inactive, JMJD2A Tudor inh inconclusive, BAZ2B block inactive, HP1b binding inh inactive and G9a inh 2.24µM.
Screening CCc1sc(/C=C(/C#N)C(N)=S)cc1[N+](=O)[O-] returned Sfp PPTase inh 2.8µM, JMJD2A Tudor inh inconclusive, BAZ2B block inconclusive, HP1b binding inh inconclusive and G9a inh 13µM.
Cc1ccc(C(OCC(O)CN2CCCCC2CO)c2ccccc2)cc1 (stereo not given) was read as Sfp PPTase inh inactive, L3MBTL1 inh inactive, JMJD2A Tudor inh 45µM, BAZ2B block 50µM, HP1b binding inh inactive and G9a inh inactive[12.7 µM].
For CCC(CC)(CC(=O)Nc1cccc(/C=C/c2nc(C3CCC3)cs2)c1)C(=O)O the results were Sfp PPTase inh inactive and G9a inh inactive[12.7 µM].
